# Screens as filed in PubChem.
# BAZ2B inh: BAZ2B (human) inhibition; Q9UIF8; AlphaScreen BAZ2B-H3K14Ac peptide displacement; Potency, µM (top dose mostly 114 µM), for the others: top-dose activity change, negative = inhibition, most hits filed as inhibitors; actives 4.4% (n = 360,000); also: % is scaled to controls: 0 for no effect and ±100 for the full control effect; nearly all actives have a fitted effect of over 60% in size
#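 Complex of BAZ2B and biotin-H3K14Ac (50 nM apiece) forms over 30 min at RT, then faces library compounds up to 110 uM for another 30 min; AlphaScreen beads added, 20 min dark incubation, luminescence read.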
# G9a block: G9a (human) methyltransferase inhibition | actives 8.8% (n = 350,000) | Potency, µM (series often up to 102 µM), for the others: at the top dose activity, negative = inhibition, usual class: inhibitors | G9a H3K9 monomethylation, AlphaScreen, 2 h | Q96KQ7; also: % is scaled to controls: 0 for no effect and ±100 for the full control effect; nearly all actives have a fitted effect of over 75% in size
#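 Step 1: enzyme (final 20 nM) with compound, 15 min RT. Step 2: substrate peptide 500 nM and SAM 20 uM, 2 h RT. Step 3: anti-H3K9me1 antibody and AlphaScreen beads, 10 min, then plate read.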
# HP1b chromo inh: blocks HP1-beta chromodomain binding to methylated histone tails; P83916; AlphaScreen HP1-beta / biotin-H3K9me3 peptide binding; Potency, µM (titrated, usually from 114 µM), for the others: top-dose activity change, negative = inhibition, usual class: inhibitors; actives 0.56% (n = 390,000); also: nearly all actives have a fitted effect of over 70% in size
#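 Compound inhibition of the preformed complex between 50 nM HP1-beta and 50 nM biotinylated H3K9me3 peptide was read by AlphaScreen. Buffer was PBS pH 7.4 with 0.01% Tween-20. Incubations ran 30 min at room temperature, with 10 ug/mL donor/acceptor beads.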
# JMJD2A Tudor inh: JMJD2A Tudor domain (human) inhibition | AlphaScreen JMJD2A-Tudor / H3K4me3 peptide binding | Potency, µM (top dose mostly 114 µM), for the others: top-dose activity change, negative = inhibition, most hits filed as inhibitors | actives 4.4% (n = 390,000); also: % is scaled to controls: 0 for no effect and ±100 for the full control effect; nearly all actives have a fitted effect of over 50% in size
# GLS inhibitor: blocks human kidney-isoform glutaminase activity. O94925. GLS enzymatic activity, qHTS titration. Potency, µM (titrated, usually from 45.5 µM), for inactives: top-dose activity change, negative = inhibition, hits mostly inhibitors. AID 624170. actives 0.21% (n = 410,000); also: % is scaled to controls: 0 for no effect and ±100 for the full control effect
#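 Human kidney-isoform GLS in 45 mM KH2PO4 pH 8.2, 0.02% Tween-20, with compound, started with 1mM L-Glutamine (added stock). Glutamate oxidase/HRP/Amplex red coupled fluorescence read at start and after 30 min at RT.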
# An asterisk follows results filed as active; ? = inconclusive; . = no result given; [ ] = remark or other dose. Shown are actives, neighbours in structure and some others; about 10% of the full set was active somewhere. Calls follow the shape of the dose curve; as a rule, active = well fitted curve in the direction sought with a large enough effect; inconclusive = small, poorly fitted or top-dose-only effect, or another doubt; inactive = no such curve, though single readings can be large; an effect the other way counts as inactive or inconclusive. Potency is read from the fitted curve at half-maximal effect.
SMILES,BAZ2B inh,G9a block,HP1b chromo inh,JMJD2A Tudor inh,GLS inhibitor
O=C(CCN1C(=O)/C(=C\c2ccccc2)SC1=S)Nc1ccc(C(=O)O)cc1,56.2µM*,?,-30.3%,?,1.5%
COCCCNc1nc2nonc2nc1N1CCN(C2CCCC2)CC1,-27.7%,-21.6%,29.4%,-2.1%,2.1%
COc1ccc(C(=O)Nc2cccc(/C=C(\CCC(=O)O)c3nc4ccccc4s3)c2)cc1,79.4µM*,-2.7%[12.7 µM],31.6µM*,-29.4%[11.4 µM],8.1%
C[N+](C)(C)CCCNC(=O)c1ccc(/C=N/O)nc1,20µM*,?,4.0%,3.98µM*,17.4%
COCc1cc(=O)n2c(-c3ccc(C)cc3)n[nH]c2n1,5.2%,18.2%,33.8%,-19.3%,3.2%
Cc1nnc(N2C(=O)C(=O)/C(=C(/O)c3ccc4c(c3)OCCO4)C2c2ccc([N+](=O)[O-])cc2)s1 (centres undefined),?,28.2µM*,.,.,.
COCCNC(=O)C(c1ccccc1)N(Cc1cccs1)C(=O)Cn1nnc2ccccc21 (centres undefined),10.6%,20.4%,16.9%,-10.4%,-7.1%
Cc1cc(C)c(C(=O)CSc2nnc(-c3cccnc3)n2C)c(C)c1,?,?,34.6%,-3.8%,4.2%
CC(N=C1NS(=O)(=O)c2ccccc21)C(=O)Nc1ccc(F)cc1Cl (centres undefined),9.6%,-19.8%[12.7 µM],39.6%,-0.3%,2.1%
Cc1c(N)ccc(-n2nc3ccccc3n2)c1C,.,.,10.3%,-6.4%,2.7%
CCOc1ccc(C(C)(O)CN2CCOCC2)cc1 (centres undefined),-0.9%,-2.6%[12.7 µM],30.9%,-16.0%[57.1 µM],14.2%
COCCNC(=O)Cn1c(=O)n(Cc2ccc(C(=O)NCc3ccco3)cc2)c(=O)c2ccccc21,-38.4%,-46.3%,25.4%,-5.3%,-0.8%
CCc1ccc2nc3c(c(C(=O)O)c2c1)CCC3,?,50.1µM*,-0.3%,-32.8%,?
C=CCn1c(-c2ccccc2OC)n[nH]c1=S,-9.5%,2µM*,41.4%,6.31µM*,7.2%
CC(=O)c1cccc(-c2ccnc3c2CC(C(=O)N2CCN(C)CC2)O3)c1 (centres undefined),.,.,.,.,0.4%
COCCNC(=O)CSc1cc(-c2ccccc2)c2ccc(OC)cc2n1,-15.0%,22.4µM*,48.1%,-23.8%,-19.6%
C(=N\N1CCN(Cc2ccccc2)CC1)/c1cccs1,?,?,-19.1%,?,4.8%
Cc1c(CCC(=O)O)c(=O)n2c([nH]c3ccccc32)c1C#N,-31.8%,2.24µM*,28.5%,-21.8%,36.3%
c1ccc(Cc2nn3c(C4COc5ccccc5O4)nnc3s2)cc1 (centres undefined),-22.9%,5.01µM*,-31.0%,-32.0%,?
CC(=O)Nc1nc(C)c(-c2csc(Nc3cccc(C(C)=O)c3)n2)s1,-39.0%,39.8µM*,-8.0%,-28.8%,4.7%
COc1ccc(S(=O)(=O)NCC(c2ccco2)N2CCN(c3ccc(F)cc3)CC2)cc1 (centres undefined),?,?,18.4%,?,3.9%
COc1ccccc1OCCn1c(=O)n(C)c2ccccc21,-29.0%,38.6%[12.7 µM],34.7%,-3.5%,-2.2%
COC(=O)CSc1cc([N+](=O)[O-])ccc1NC(=O)OC,-2.7%,35.5µM*,34.4%,-10.8%[57.1 µM],-3.7%
COc1ccc(F)cc1S(=O)(=O)Nc1cccc(-c2ccc(N3CCCCCC3)nn2)c1,-14.4%,-28.7%[59 µM],10.0%[57 µM],-19.2%,-3.8%
CCN(CC)S(=O)(=O)c1ccc(NC(=O)c2cc(-c3cccs3)nc3ccccc23)cc1,7.0%,-5.2%,13.5%,-8.6%,2.1%
SMILES,BAZ2B inh,G9a block,HP1b chromo inh,JMJD2A Tudor inh,GLS inhibitor
COc1cc(CN(C(=O)c2ccc(C)cc2)c2ccccn2)cc(OC)c1OC,-12.2%,2.0%[59 µM],47.7%,1.7%,0.0%
CCOc1ccccc1CN1CCc2nc(N3CCN(C)CC3)ncc2C1,79.4µM*,-2.6%[12.7 µM],54.8%,-22.2%,2.8%
CN1CCN(CC(=O)Nc2cccc(S(=O)(=O)N(C)c3ccccc3)c2)CC1,8.9%,28.9%[59 µM],46.7%,-4.2%,-0.9%
Cc1cccc(Nc2nnc(-c3ccc(N4CCOCC4)c([N+](=O)[O-])c3)c3ccccc23)c1,?,10µM*,4.1%,?,1.0%
COc1ccc(-c2nc3c(C#N)c[nH]n3c2NC2CCCC2)cc1,0.8%,?,28.3%,1.3%,12.6µM*
c1ccc2[nH]c(SN3CCOCC3)nc2c1,20µM*,?,.,.,.
O=C(COc1ccc(S(=O)(=O)N2CCc3ccccc32)cc1Cl)NCc1ccccn1,79.4µM*,14.1µM*,-0.7%,44.7µM*,0.0%
O=C(O)c1cc(-n2cccc2)ccc1N1CCOCC1,-23.8%,.,-4.4%,-16.2%,28.7%
CCOC(=O)c1c(NC(=O)CSc2cccc[n+]2[O-])sc(C(=O)Nc2ccccc2)c1C,0.2%,44.7µM*,33.3%,-2.8%,-10.8%
CC(C)c1ccc(OC(=O)c2cccc(S(=O)(=O)N3CCN(C)CC3)c2)cc1,?,20µM*,-10.1%,?,0.0%
CCSC1=NC(C)(C)C=C(C)N1,0.3%,19.6%[59 µM],6.8%,-8.9%,-2.8%
COc1ccc(C(=O)N/N=C/c2ccc(OC)c(CN3CCCc4ccccc43)c2)cc1,?,?,-2.2%,?,-9.2%
O=C(O)c1ccc2c(=O)n(-c3ccccc3)c(=S)[nH]c2c1,-18.6%,?,47.2%,6.3%,0.0%
COc1ccccc1/C=C/C(=O)OC(C)CN1CCOCC1 (centres undefined),-4.4%,-0.7%[59 µM],27.2%,?,-3.2%
O=C(COc1ccccc1)Nc1nnc(S(=O)(=O)N2CCCCC2)s1,-23.5%,0.1%,60.1%,-11.3%,14.6%
CN(C)CCNC(=O)COc1ccc(C23CC4CC(CC(C4)C2)C3)cc1,-31.3%,50.1µM*,-17.8%,-30.8%,-3.3%
Cc1cccc(C)c1-n1nnnc1C1(C)CCC(=O)N1C1CCN(Cc2ccccc2)CC1 (centres undefined),.,.,.,.,1.9%
CCC(C)c1ccccc1N1CC(C(=O)Nc2cc(S(=O)(=O)N3CCOCC3)ccc2OC)CC1=O (centres undefined),.,.,48.2%,-12.1%,-1.8%
CCc1cc(-c2n[nH]c(=S)n2-c2cccc(C)c2)cs1,-36.8%,?,-0.6%,31.6µM*,?
CCS(=O)(=O)c1ncc(Cl)c(C(=O)Nc2ccc(S(=O)(=O)N(C)c3ccccc3)cc2)n1,?,39.8µM*,1.0%[57 µM],-21.8%,?
CCC(=O)N1CCc2cc(S(=O)(=O)CCC(=O)Nc3cccc(C)n3)ccc21,6.9%,50.1µM*,56.1%,-12.4%,2.1%
CCn1c(C)[n+](CCOCC[n+]2c(C)n(CC)c3cc(Cl)c(Cl)cc32)c2cc(Cl)c(Cl)cc21,0.2%,?,-3.1%,22.4µM*,0.6%
NC(=O)c1sc2nc3c(c(-c4ccc(Cl)cc4)c2c1N)CCCC3,-3.7%,11.2µM*,41.3%,5.6%,3.3%
c1ccc(NCc2ccccn2)cc1,79.4µM*,3.6%,16.9%,-32.2%,3.7%
O=C(c1cccc(Cl)c1)N1CCN(C2CCCCC2)CC1,?,.,?,7.94µM*,1.8%
